# PfG6PD inh – PfG6PD (Plasmodium falciparum) enzyme inhibition; inhibition, % at 20 µM; 350,000 tested, 0.78% active; AID 504690; PfGluPho enzyme, NADPH resazurin-diaphorase fluorescence;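 active = inhibition reaching at least a set limit at 20 µM in the primary screen, cut at about 59% in these data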;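 note: 0% = DMSO wells with substrate and 100% = DMSO wells lacking glucose-6-phosphate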
# UHRF1 binding – blocks human UHRF1 binding to methylated DNA; Q96T88; UHRF1 binding to methylated oligo, TR-FRET; 370,000 tested, 0.75% active; inhibition, % at 4.4 µM; in the data active = inhibition above about 21%;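 note: UHRF1 SRA domain binding a hemimethylated CpG hairpin DNA probe; 0% = median of test compound wells and 100% = reference inhibitor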
# PRMT1 FP inh – blocks human protein arginine methyltransferase 1; inhibition, % at 2.79 µM; recombinant PRMT1, activity-based probe fluorescence polarization; 370,000 tested, 1.3% active; AID 652257;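 active = inhibition above about 21% made by adding two undisclosed values, limit read from the data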
# MBD2 DNA inh – MBD2-methylated oligo binding inhibition | Q9UBB5 | TR-FRET, MBD2 binding to methylated oligonucleotide | inhibition, % at 4.4 µM | 370,000 tested, 0.31% active | AID 686964; in the data active = inhibition above about 13%
# Target sequence (Q9UBB5 whole entry, looked up): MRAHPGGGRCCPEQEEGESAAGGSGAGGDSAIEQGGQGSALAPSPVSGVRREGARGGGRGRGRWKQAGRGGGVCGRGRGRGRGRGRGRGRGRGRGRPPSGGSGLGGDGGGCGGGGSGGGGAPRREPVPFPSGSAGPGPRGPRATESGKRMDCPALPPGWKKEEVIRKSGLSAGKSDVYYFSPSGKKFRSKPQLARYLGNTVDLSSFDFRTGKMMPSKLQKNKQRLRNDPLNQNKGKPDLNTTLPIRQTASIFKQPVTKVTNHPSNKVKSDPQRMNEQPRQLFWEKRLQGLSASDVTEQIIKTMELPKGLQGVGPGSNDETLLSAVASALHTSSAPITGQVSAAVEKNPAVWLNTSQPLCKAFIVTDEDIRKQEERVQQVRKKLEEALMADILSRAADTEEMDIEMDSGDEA
# M18AAP inhibitor – blocks P. falciparum M18 aspartyl aminopeptidase | recombinant PfM18AAP, H-Glu-NHMec fluorogenic cleavage | inhibition, % at 7.35 µM | 290,000 tested, 1.2% active;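 active = inhibition above the campaign mean inhibition over all tested compounds plus 3 SD, cut at about 28% in these data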;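 note: 0% = plate median of test compound wells and 100% = 2 mM ZnCl2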
# An asterisk follows results filed as active; · = not tested or not shown; ! = not active in a repeat. In the library only some 3.3% were active in any assay of this set; here they are far more common.
SMILES,PfG6PD inh,UHRF1 binding,PRMT1 FP inh,MBD2 DNA inh,M18AAP inhibitor
CC(C(=O)Nc1ccc(C(=O)O)c(O)c1)N1C(=O)/C(=C\c2ccco2)SC1=S (stereo not drawn),5,·,·,·,28*
Cc1ccc(C(=O)N2CCN(Cc3ccc4c(c3)OCO4)CC2)cc1C,19,1,-7,-6,-2
COC(=O)CSC1=NS(=O)(=O)c2ccccc21,57,·,·,·,-1
Cc1cc(C)cc(NC(=O)NCCCN2CCN(c3ccc(F)cc3)CC2)c1,·,-1,-4,-3,·
Cc1cc(C)cc(C(=O)NCCn2cc(SCC(=O)N3CCOCC3)c3ccccc32)c1,3,38*,-2,2,0
COC1=C[C@H](C(=O)NC2CCN(Cc3ccccc3)CC2)[C@@]2(C)Cc3ccccc3[C@H]2CC1=O,·,-1,0,-5,·
COc1cc(-c2ccc(Nc3ccccc3C(=O)O)c(OC)c2)ccc1Nc1ccccc1C(=O)O,1,22*,8,8,11
CCC(=O)NNc1nc2c(C)cc(C)cc2s1,19,1,-2,-1,58*
COc1ccc(C(=O)N/N=C/c2ccc(OC)c(COc3ccccc3)c2)cc1,-15,-5,-4,0,-5
CCOC(=O)c1c(/N=C/c2cc(OC)cc([N+](=O)[O-])c2O)sc(C)c1C,7,-6,4,-9,28*
Nc1c(NCc2ccccc2)c2ccccc2oc1=O,-5,1,-1,-5,30*
NCC12CC3CC(C1)CC(c1ccc(Cl)cc1)(C3)C2,-12,21*,2,5,7
O=C(CSc1nc2cc(Cl)ccc2s1)NC(=O)NCc1ccco1,-2,8,21*,9,1
Nc1ccc(Br)c2cccnc12,63*,4,6,-15,24
COc1cc(/C=C2\SC(=S)N(CC(=O)O)C2=O)ccc1OS(=O)(=O)c1ccc(C)cc1,-17,26*,4,3,·
CCC(=O)OC1(C)C(=O)C=C2C=C(C3CC3)OC=C2C1=O (stereo not drawn),18,1,23*,0,·
O=C(NCCc1ccccc1F)c1ccc(Sc2ccccc2Cl)c([N+](=O)[O-])c1,·,-2,-6,-6,·
CCCN(C(=O)Cc1csc(-c2ccccc2)n1)C1CCS(=O)(=O)C1 (stereo not drawn),-1,-2,-2,4,·
Cc1ccc(-n2c(CCC(=O)O)ccc2-c2cccs2)cc1,-5,-3,12,13,-11
CC(=O)NC1C(=O)N(CCN2CCOCC2)c2ccc(Cl)cc21 (stereo not drawn),12,-2,22*,2,22
COCCCNC(=O)/C(C#N)=C/c1c(N2CCN(C)CC2)nc2c(C)cccn2c1=O,-1,52*,7,-7,-3
COc1cc2c(c(OC)c1OC)-c1ccc(OC)c(=O)cc1[C@@H](NC(C)=O)CC2,-6,-2,1,0,-3
O=C1C(=O)N(CCN2CCOCC2)C(c2ccc([N+](=O)[O-])cc2)/C1=C(/O)c1ccc2c(c1)OCO2 (stereo not drawn),9,-2,23*,-4,27
COc1cccc(/C=N/Nc2cc(Cl)nc(C)n2)c1O,-1,-1,0,-6,29*
CCN(CC(=O)Nc1ccc2c(c1)OCCO2)C(=O)c1ccccc1Br,-11,3,-7,-4,·
SMILES,PfG6PD inh,UHRF1 binding,PRMT1 FP inh,MBD2 DNA inh,M18AAP inhibitor
N=c1c(C(=O)NC2CCCC2)cc2c(=O)n3ccccc3nc2n1C1CCCC1,22,-1,-2,-1,5
CC(/C=N/NC(=O)Cc1cccn1C)=C\c1ccco1,11,21*,5,9,4
CC1(C)Cc2nc3sc(C(=O)NCCO)c(N)c3cc2CO1,2,-4,-3,-4,31*
CN1CC(=O)N2[C@@H](C[C@]3(c4c[nH]c5ccccc45)c4ccccc4N(S(=O)(=O)c4ccccc4)[C@H]23)C1=O,·,1,1,0,·
COc1ccc(C(=O)OCC(O)COC(=O)c2ccc(OC)cc2)cc1,12,1,4,1,·
CCn1c2ccc(C)cc2c2nnc(SCCN3CCOCC3)nc21,12,0,2,-4,-2
C[C@@H](NS(=O)(=O)c1c(F)cccc1F)c1ccccc1,·,2,1,3,·
O=C(O)c1cc(Cl)ccc1-c1ccc(/C=C/c2cc(C(F)(F)F)[nH]c(=O)n2)o1,-17,3,3,1,11
CC(C)Oc1ccc(OCCCN2CCCCCC2)cc1,9,-2,0,6,11
CC(C)CNC(=O)C(=O)NC1CCCC1,-10,21*,1,5,1
N=c1n(CC(=O)c2cccs2)c2ccccc2n1Cc1ccccc1,-16,25*,1,0,9
COC(=O)c1cc(-c2ccc(C(C)=O)cc2)c(=O)n2c1CCC2,·,-3,-1,3,·
COc1cccc(C#Cc2cnc3c(c2)C(=O)N([C@@H](C)CO)C[C@H](C)[C@H](CN(C)C(=O)C2CCC2)O3)c1,-6,22*,-2,9,·
CCOC1=C2CN(S(=O)(=O)c3ccc(C)cc3)[C@H](c3ccccc3)C[C@@H]2N(S(C)(=O)=O)[C@H](c2ccccc2)C1,·,28*,0,-5,·
CC(C)c1ccc(C2CC(=O)N3CN(C)CSC3=C2C#N)cc1 (stereo not drawn),86*,·,·,·,18
Cn1nc(CC(=O)NC2CCCCCCCCCCC2)c2ccccc2c1=O,-15,-4,-3,-3,7
CN(CCCNC(=O)C1CCC(=O)N1Cc1ccccc1Cl)c1ccccc1 (stereo not drawn),-10,2,3,5,0
O=C(N/C(=C/c1ccco1)C(=O)N1CCOCC1)c1ccccc1Br,1,-2,12,3,18
CCCCN1CN2Cc3ccc(C)cc3C2CS1(=O)=O (stereo not drawn),·,-2,2,-1,·
COc1cccc(N=c2oc3c(C)ncc(CO)c3cc2C(=O)Nc2ccccc2OC)c1,·,·,·,·,-7
COC1=C(N)C(=O)c2nc(-c3nc(C(=O)O)c(C)c(-c4ccc(OC)c(OC)c4O)c3N)ccc2C1=O,93*,·,·,·,19
CCCOc1ccc(/C=C2\SC(=S)N(CC3CCCO3)C2=O)cc1 (stereo not drawn),10,1,-5,0,1
CCOC(=O)C1CCN(C(=O)C(C)Sc2ccc(Cl)cc2)CC1 (stereo not drawn),-24,23*,-2,9,-3
O=[N+]([O-])c1cc(S(=O)(=O)NCc2ccco2)ccc1NN=Cc1ccccn1,·,-1,-4,1,·
COC(=O)[C@@]12CCCCC3=C1N(CCC3)C(=O)[C@H]2CC(=O)N1CCSCC1,·,-2,2,6,·
Cc1cccc(OCC(=O)NC(=S)NNC(=O)c2ccncc2)c1,77*,-1,19,1,45*
Cc1ccc(Nc2cc(-c3ccccc3)nc3ncnn23)cc1,-5,5,-4,0,2
